# From ChEMBL document CHEMBL3988442, “University of Dundee, Small-Polar-MMV Screening Library” (2021)
# The whole screen tested about 48,000 compounds, of which about 13,000 (27%) showed an effect of 50% or more. The list shows a part of the results.
# Tested on: Wolbachia pipientis
# Experiment: Anti-Wolbachia Cell-Based Screen
# Type: functional
# Parameters: scale not given: in the data most compounds retested in dose-response had high values
# Conditions: 5 µM
row,Compound,Percent Effect
1,Cc1ccccc1-n1cc(C2=CCN(CCn3cc[nH]c3=O)CC2)cn1,20.16%
2,O=C(c1cccnc1-n1cncn1)N1CCC(Nc2ccccc2)CC1,0.1986%
3,COCCn1c(C(=O)NCc2n[nH]c(C)n2)cc2ccccc21,-4.273%
4,Cc1cccc(CN2CC[C@@H]3[C@@H]2CCN3C(=O)c2ccno2)n1.O=C(O)C(F)(F)F.O=C(O)C(F)(F)F,-0.9424%
5,O=C(Cc1ccc(O)c(Cl)c1)N1CCN(CC2CC2)[C@@H]2CS(=O)(=O)C[C@@H]21,2.879%
6,O=C(Nc1cc(C(F)(F)F)c[nH]c1=O)C1CCCN1 (stereo not drawn),84.36%
7,O=C(Nc1cccnc1)[C@H]1CN(C2CCCC2)C[C@H]2OCC[C@@H]12.O=C(O)C(F)(F)F.O=C(O)C(F)(F)F,2.861%
8,Cc1cc(C)nc(Nc2ccc(C3CCCCN3)cn2)n1 (stereo not drawn),126%
9,Cc1nc(CN2CC[C@H]3C[C@H](c4ccncn4)O[C@@H]3C2)cs1,0.4652%
10,O=C(NCCc1ccncc1)[C@H]1CC[C@@H]2[C@@H](CCN2CC2CC2)O1.O=C(O)C(F)(F)F.O=C(O)C(F)(F)F,1.654%
11,Cc1cc(CC(=O)N2CCN(CC(C)C)[C@@H]3CS(=O)(=O)C[C@@H]32)ccc1F,-16.98%
12,Cc1cc(CN2CC[C@H]3[C@H]2CCN3C)oc1C.O=C(O)C(F)(F)F.O=C(O)C(F)(F)F,2.968%
13,Cc1csc([C@@H]2C[C@@H]3CCN(Cc4cc(C)on4)C[C@H]3O2)n1,98.39%
14,Cc1ccc(CN2CC[C@H]3[C@H]2CC(=O)N3c2cccnc2)o1.O=C(O)C(F)(F)F.O=C(O)C(F)(F)F,1.465%
15,Cn1ccc(CN2CCCC23CCNCC3)n1,-9.611%
16,COCc1cncc2c1CCN(Cc1cccs1)C2.O=C(O)C(F)(F)F.O=C(O)C(F)(F)F,82.87%
17,O=C(O)C(F)(F)F.O=C(c1ccncc1F)N1C[C@@H]2OCCN(CC3CC3)[C@@H]2C1,-13.64%
18,Cl.Cl.O=C1NC2(CCNCC2)CC1c1ccncc1 (stereo not drawn),-8.002%
19,O=C(O)C(F)(F)F.c1cnc(N2CCOCC3(CN(Cc4cc[nH]n4)CCO3)C2)nc1 (stereo not drawn),10.86%
20,Cc1nc(CN2CCOC3(CCCC3)C2)no1,71.5%
21,Cc1ccc(C(=O)N2CC[C@H]3[C@H]2CCN3CC2CCOCC2)cn1,4.595%
22,CC(C)NC(=O)[C@H]1C[C@H]2NCCO[C@@H]2C1,34.99%
23,CO[C@@H]1CCN(S(=O)(=O)N(C)C)[C@@H]2CN(Cc3cccnc3)C[C@@H]21.O=C(O)C(F)(F)F.O=C(O)C(F)(F)F,-16.98%
24,COCCCN1CCCC12CCN(Cc1cccnc1OC)CC2.O=C(O)C(F)(F)F.O=C(O)C(F)(F)F,-1.56%

row,Compound,Percent Effect
1,COC(=O)N1C[C@H]2CC[C@@H]1CN(Cc1ccncc1)C2,-3.604%
2,Cc1cc(CN2CC[C@H]3C[C@H](c4nc(C5CC5)cs4)O[C@@H]3C2)no1,106.7%
3,O=c1c2ccccc2cnn1Cc1cncn1C1CC1,94.68%
4,CN1CCN2C(=O)N(C3CCCCC3)C[C@H]2C1,-7.779%
5,Cc1noc(C)c1CN1CCCC2(CCN(CC3CCCC3)C2)C1.O=C(O)C(F)(F)F (stereo not drawn),102.6%
6,N#CC1(c2ccccc2)CCN(C(=O)CN2C(=O)CCNC2=O)CC1,-11.36%
7,Cc1cccc(CN2CC3C[C@]3(NC(=O)c3ccoc3)C2)n1 (stereo partly drawn),-6.434%
8,CNc1nc(C(=O)N2C[C@@H]3CCN(C)[C@@H]3C2)cs1,2.53%
9,Fc1cccc(CN2CCC3(CCN3c3ncccn3)C2)c1.O=C(O)C(F)(F)F (stereo not drawn),74.85%
10,O=C(c1cn(Cc2ccccc2)c2ncccc12)N1CCOCC1,115.6%
11,CN(C)C(=O)[C@H]1CC[C@@H]2[C@@H](CCN2Cc2ccccn2)O1.O=C(O)C(F)(F)F.O=C(O)C(F)(F)F,1.437%
12,CC(C)c1cc(CN2CCNCC2)no1,116.8%
13,COc1cc(C2SCC(=O)Nc3ccsc32)cc(OC)c1OC (stereo not drawn),-0.744%
14,CN1CCC2(CC1)C(=O)N(c1cccnc1)c1ccc(F)cc12.Cl,-1.333%
15,Cc1cccc(C(=O)N2C[C@@H]3OCCN(C(C)C)[C@@H]3C2)n1,-13.51%
16,COc1cccc2c(=O)n(C3CCCNC3)cnc12 (stereo not drawn),-0.6392%
17,Cc1ncc2c(c1CNC(=O)C1(C)CCCO1)CCNC2 (stereo not drawn),2.031%
18,O=C(O)C(F)(F)F.O=C(O)C(F)(F)F.O=C(O)C(F)(F)F.c1ccc(CN2CCCC3(CCN(Cc4cccs4)C3)C2)nc1 (stereo not drawn),118.7%
19,O=C([C@H]1C[C@H]2OCC[C@H]2N(Cc2ccncc2)C1)N1CCCCO1,-15.5%
20,CCOC(=O)[C@@H]1[C@@H](c2ccccc2)CN2CCNC[C@H]12,118.8%
21,Cc1ccc([C@]2(O)CC[C@H]3CN(Cc4ccccc4F)C[C@H]32)nc1.O=C(O)CC(O)(CC(=O)O)C(=O)O,152.5%
22,O=C1[C@H]2CN(C3CCOCC3)C[C@H]2CN1Cc1cccnc1,-4.896%
23,O=C(CCc1nccs1)N1CCC(C(=O)O)(c2ccccc2)CC1,4.146%
24,CN(C)C[C@]12COC[C@H]1CN(Cc1ccccn1)C2.O=C(O)C(F)(F)F.O=C(O)C(F)(F)F.O=C(O)C(F)(F)F,-16.37%

row,Compound,Percent Effect
1,COCCNc1nc2c(c(NCc3cnc(C)c(C)c3)n1)CCNCC2,2.827%
2,O=C(O)C(F)(F)F.O=C(O)C(F)(F)F.c1cc(CO[C@@H]2CN(Cc3ccoc3)[C@@H]3CCCO[C@@H]32)ccn1,101.1%
3,Cc1ccc(N2CCCN(C(=O)c3cn(C)c4ccccc34)CC2)nn1,7.774%
4,CC(C)CCC(=O)N1C[C@H]2CCN[C@H]2C1,107.3%
5,Cc1noc(C)c1CN1CC[C@@H]2O[C@H](COCC(C)C)CC[C@@H]21.O=C(O)C(F)(F)F,9.009%
6,CN(C)CCOCc1cncc2c1CCN(C1CCOC1)C2.O=C(O)C(F)(F)F.O=C(O)C(F)(F)F.O=C(O)C(F)(F)F (stereo not drawn),106.1%
7,CCCN1CC[C@@H]2OC[C@H](C(=O)Nc3cccnc3)C[C@@H]2C1.O=C(O)C(F)(F)F.O=C(O)C(F)(F)F,103.7%
8,CCN1CCNC(=O)C12CCN(C(=O)Cc1ccccn1)CC2,118.9%
9,COc1ccc(-n2nnnc2C2(NCc3ccco3)CCCCC2)cc1,77.41%
10,Cl.NC(CC1CCCCC1)c1ccccc1 (stereo not drawn),-2.613%
11,C[C@@H]1CN(C2CCOC2)C[C@]12CCN(Cc1cccnc1)C2=O.O=C(O)C(F)(F)F.O=C(O)C(F)(F)F (stereo partly drawn),-21.11%
12,Cl.O=C(NCC1CCCCC1)N1C[C@@H]2C[C@H]1CN2,-10.23%
13,CNS(=O)(=O)CC(=O)NC(C)Cc1ccccc1Br (stereo not drawn),-19.16%
14,Cc1cc(C)c(CNc2ncnc3ccsc23)c(=O)[nH]1,1.6%
15,O=C(CCc1cscn1)N1CCC(C(=O)O)(c2ccccc2)CC1,-1.592%
16,Cc1nocc1C(=O)N1CCOC2(COCCN(C(C)C)C2)C1.O=C(O)C(F)(F)F (stereo not drawn),91.68%
17,O=C(Nc1cccnc1)[C@H]1COC[C@H]2CN(C3CCCC3)C[C@H]21.O=C(O)C(F)(F)F.O=C(O)C(F)(F)F,10.99%
18,COCC1CC2(CCN(Cc3ccccn3)CC2)CN1C(C)C (stereo not drawn),-12.67%
19,CC(C)c1nccc([C@H]2C[C@@H]3CCN(Cc4ccco4)C[C@H]3O2)n1,-3.761%
20,COCCN1CCC2(COCc3cnc(N(C)C)nc32)C1.O=C(O)C(F)(F)F (stereo not drawn),1.083%
21,C[C@@H]1C[C@@H]2CCN(Cc3nccs3)C[C@H]2O1,-21.98%
22,O=C(O)C(F)(F)F.O=C(O)C(F)(F)F.O=C([C@H]1CN(Cc2ccncc2)C[C@H]2OCC[C@@H]12)N1CCCCO1,11.08%
23,CCNC(=O)NC[C@H]1C[C@@H]2CCN1C[C@@H]2c1cc(-c2cccs2)nn1C,-4.515%
24,CC(C)CN1CCNC(=O)C12CCN(C(=O)c1ccccn1)CC2,-2.981%

row,Compound,Percent Effect
1,CS(=O)(=O)NC1CC2(CCN(CCF)CC2)Oc2ccccc21.O=C(O)C(F)(F)F (stereo not drawn),90.28%
2,Cc1noc(C)c1CN1C[C@@H](OCC(=O)N(C)C)[C@H]2OCCC[C@H]21,-2.894%
3,COc1ccccc1CC(=O)N1CCN(Cc2ccco2)C[C@@H]1C,136.4%
4,Cc1ccnc(CC(C)N(C)Cc2ccc3c(c2)OCCO3)c1 (stereo not drawn),2.178%
5,O=C(O)C(F)(F)F.O=C(O)C(F)(F)F.O=S(=O)(C1CC1)N1CCC2(CC1)CN(Cc1ccccn1)CCO2,101%
6,O=C1CSC(c2ccc3c(c2)OCO3)c2cn[nH]c2N1 (stereo not drawn),128%
7,CS(=O)(=O)N1CCC2(CCCN(Cc3ccccn3)C2)C1.O=C(O)C(F)(F)F.O=C(O)C(F)(F)F (stereo not drawn),-1.492%
8,CC(C)N1CCC2(CC1)C(=O)N(c1cccnc1)c1c(F)cccc12.Cl,-0.101%
9,CC(C)CN1CCC2(CC1)CN(C(=O)C(C)C)C2.O=C(O)C(F)(F)F,-9.801%
10,O=C(C1CCCO1)N1CCC2(CC1)CNCCO2 (stereo not drawn),-5.383%
11,CC(Cn1ccnc1)NS(=O)(=O)c1ccc(C#N)c(Cl)c1 (stereo not drawn),2.375%
12,O=C(O)C(F)(F)F.O=C1[C@H]2CN(Cc3ccccc3)C[C@H]2CN1c1cncnc1,5.118%
13,Cc1c(CN2CCCC(C(=O)c3ccccc3)C2)cc(C#N)n1C (stereo not drawn),-33.94%
14,COCCN1C[C@@H](C)[C@@]2(COCCN(C(=O)c3ccncc3)C2)C1.O=C(O)C(F)(F)F.O=C(O)C(F)(F)F,2.912%
15,O=C(Cc1ccccc1)N1CCN(Cc2noc(C3CC3)n2)CC1,0.1776%
16,CCc1ncc(CN2C[C@H]3CC[C@@H]2CN(C(=O)C2CCC2)C3)cn1,-5.818%
17,CNC(=O)[C@H]1C[C@@H]2CN(Cc3c(C)noc3C)C[C@@H]2N1C(C)=O.O=C(O)C(F)(F)F,-32.47%
18,c1cc(CN2CCOCC3(CCNCC3)C2)ccn1,-46.48%
19,CCCc1nc(C(=O)N[C@H]2COC[C@@H]2N2CCN(C)CC2)cs1,87.61%
20,Cc1cnc(N2CCN3C[C@H](OCc4ccccn4)C[C@H]3C2)nc1.O=C(O)C(F)(F)F.O=C(O)C(F)(F)F,0.855%
21,CCCN1CCN(C(=O)c2cccc(C)n2)[C@H]2CS(=O)(=O)C[C@H]21,-6.939%
